The nature of assay [1]: human hepatoma cell viability loss – ATP luminescence, cytotoxicity control for P. falciparum antimalarial project, primary screen (AID 2303;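 active means inhibition above 50%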;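 further: 0% = DMSO wells and 100% = digitonin-killed cells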). Conditions: HepG2 viability, 24-48 h, at 10 µM, active compounds read high.
Assay [2] deals with L-lactate dehydrogenase (Plasmodium falciparum (isolate CDC / Honduras)) (UniProt Q27743). The assay is described as follows: PfLDH activity inhibition – cell lysate, 3D7 strain, counter-screen for P. falciparum growth inhibition project (AID 2304).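 Further: 0% = vehicle and 100% = reference inhibitor.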 Conditions: P. falciparum 3D7 crude extract, LDH APAD/NBT absorbance; at 2 µM; active compounds read high. (The purpose of a counterscreen is to sort out artefacts and off-target activity.)

Assay [3] in a line: inhibition of 3D7 malaria parasite growth – strain 3D7 (AID 2306).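 Further: 0% = DMSO wells and 100% = chloroquine plus artemisinin control wells.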 Conditions: P. falciparum 3D7 erythrocytic growth, LDH absorbance, 72 h; at 2 µM; active compounds read high.
Assay [4] deals with Calcium-dependent protein kinase 1 (Plasmodium falciparum (isolate 3D7)) (UniProt P62344). Briefly: PfCDPK1 kinase inhibitors, biochemical, TCAMS library (AID 1159585; cut-off not given, nearly all actives have IC50 up to about 0.98 µM;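 further: inhibitors leave more ATP so luminescence rises with inhibition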). Conditions: recombinant PfCDPK1, Kinase-Glo ATP depletion luminescence. (Kinase-Glo reads ATP consumption through a luciferase reaction.)
Assay [5] deals with Plasmodium falciparum protein kinase 6 (PK6, PF3D7_1337100) (UniProt Q8IDW1). Briefly: PfPK6 kinase inhibitors, biochemical, TCAMS library (AID 1159586). The settings on record: recombinant PfPK6, Kinase-Glo ATP depletion luminescence.
Assay [6] concerns the target Protein kinase 7 (PK7), Plasmodium falciparum 3D7 (PF3D7_0213400) (UniProt Q7YTF7). Briefly: inhibition of Plasmodium PK7 catalytic activity – biochemical, TCAMS antimalarial set, Kinase-Glo luminescence (AID 1159587). The settings on record: recombinant PfPK7, Kinase-Glo ATP depletion luminescence.
Assay [7] deals with Calcium-dependent protein kinase 4 (Plasmodium falciparum (isolate 3D7)) (UniProt Q8IBS5). Briefly: PfCDPK4 kinase inhibitors, biochemical, TCAMS library (AID 1159588; cut-off not given, nearly all actives have IC50 up to about 0.91 µM). Conditions: recombinant PfCDPK4, Kinase-Glo ATP depletion luminescence.
Assay [8] in a line: antimalarial activity against Dd2 strain (AID 2302;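 active means growth inhibition above 50% at the single 2 µM test dose, taken to imply half-maximal potency below 2 µM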;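 further: 0% = DMSO untreated growth and 100% = chloroquine plus artemisinin killed control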). The settings on record: P. falciparum Dd2 in RBCs, LDH growth readout, 72 h; at 2 µM; active compounds read high.

Values without a mark were called inactive. For part of these data: Measured potencies and affinities stand elsewhere. The source made the active and inactive calls. Unless noted, how the calls were made is not given here.

Sequence of Plasmodium falciparum protein kinase 6 (PK6, PF3D7_1337100) (Q8IDW1 1-305): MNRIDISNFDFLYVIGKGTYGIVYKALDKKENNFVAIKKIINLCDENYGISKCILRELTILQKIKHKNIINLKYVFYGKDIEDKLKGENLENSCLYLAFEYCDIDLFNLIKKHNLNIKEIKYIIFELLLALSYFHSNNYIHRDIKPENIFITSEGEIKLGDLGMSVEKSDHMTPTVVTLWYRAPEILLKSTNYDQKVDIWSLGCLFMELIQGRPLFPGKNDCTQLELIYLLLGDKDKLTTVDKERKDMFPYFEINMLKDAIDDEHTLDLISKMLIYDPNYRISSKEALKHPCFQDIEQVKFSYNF
Sequence of Calcium-dependent protein kinase 4 (Plasmodium falciparum (isolate 3D7)) (Q8IBS5 whole entry, looked up): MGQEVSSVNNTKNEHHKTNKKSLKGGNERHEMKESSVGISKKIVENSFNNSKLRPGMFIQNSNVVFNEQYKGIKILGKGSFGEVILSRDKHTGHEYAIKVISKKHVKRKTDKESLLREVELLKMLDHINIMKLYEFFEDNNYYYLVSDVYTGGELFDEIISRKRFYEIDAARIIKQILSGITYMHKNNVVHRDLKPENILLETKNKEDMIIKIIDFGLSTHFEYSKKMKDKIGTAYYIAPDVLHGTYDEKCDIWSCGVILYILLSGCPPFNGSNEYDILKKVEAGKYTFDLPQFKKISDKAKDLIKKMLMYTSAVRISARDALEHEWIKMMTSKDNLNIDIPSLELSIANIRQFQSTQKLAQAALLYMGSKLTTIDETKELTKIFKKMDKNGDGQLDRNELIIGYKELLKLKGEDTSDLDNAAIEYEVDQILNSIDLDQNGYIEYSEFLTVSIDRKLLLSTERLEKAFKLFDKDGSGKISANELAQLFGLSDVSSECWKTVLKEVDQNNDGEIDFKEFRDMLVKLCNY
Sequence of Protein kinase 7 (PK7), Plasmodium falciparum 3D7 (PF3D7_0213400) (Q7YTF7 1-343): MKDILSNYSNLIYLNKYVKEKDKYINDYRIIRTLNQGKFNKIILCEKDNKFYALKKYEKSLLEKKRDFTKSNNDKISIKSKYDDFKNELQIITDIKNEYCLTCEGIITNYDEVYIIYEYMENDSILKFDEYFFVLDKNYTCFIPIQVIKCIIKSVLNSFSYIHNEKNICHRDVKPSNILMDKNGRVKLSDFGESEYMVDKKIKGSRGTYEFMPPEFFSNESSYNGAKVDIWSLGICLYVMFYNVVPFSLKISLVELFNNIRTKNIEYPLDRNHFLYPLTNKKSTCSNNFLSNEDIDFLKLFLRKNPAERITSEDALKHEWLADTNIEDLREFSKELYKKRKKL
Sequence of Calcium-dependent protein kinase 1 (Plasmodium falciparum (isolate 3D7)) (P62344 whole entry, looked up): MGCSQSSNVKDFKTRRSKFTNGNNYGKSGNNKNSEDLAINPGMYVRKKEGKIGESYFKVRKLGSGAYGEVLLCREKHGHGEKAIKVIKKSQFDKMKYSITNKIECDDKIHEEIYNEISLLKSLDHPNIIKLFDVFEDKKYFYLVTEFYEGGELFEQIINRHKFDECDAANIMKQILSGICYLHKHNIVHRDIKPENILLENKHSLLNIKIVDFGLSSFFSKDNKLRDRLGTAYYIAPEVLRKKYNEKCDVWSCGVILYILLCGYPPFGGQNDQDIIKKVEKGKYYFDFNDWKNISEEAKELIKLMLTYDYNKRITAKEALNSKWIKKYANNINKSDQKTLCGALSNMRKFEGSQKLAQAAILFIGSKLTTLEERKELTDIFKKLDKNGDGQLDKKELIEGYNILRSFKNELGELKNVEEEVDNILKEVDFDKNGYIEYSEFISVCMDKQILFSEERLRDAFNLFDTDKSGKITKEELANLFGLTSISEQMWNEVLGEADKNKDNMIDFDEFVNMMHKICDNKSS
Sequence of L-lactate dehydrogenase (Plasmodium falciparum (isolate CDC / Honduras)) (Q27743 whole entry, looked up): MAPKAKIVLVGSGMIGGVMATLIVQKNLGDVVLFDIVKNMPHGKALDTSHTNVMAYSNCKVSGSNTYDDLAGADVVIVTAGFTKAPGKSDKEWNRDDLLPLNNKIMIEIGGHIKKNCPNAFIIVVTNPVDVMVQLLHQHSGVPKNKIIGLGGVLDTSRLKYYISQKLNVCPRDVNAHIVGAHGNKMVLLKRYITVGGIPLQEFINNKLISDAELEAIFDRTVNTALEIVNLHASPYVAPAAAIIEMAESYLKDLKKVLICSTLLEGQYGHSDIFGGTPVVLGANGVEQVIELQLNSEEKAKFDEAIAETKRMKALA

As a reminder, the inhibition is the relative decrease from the control value, in per cent. For the molecule `CC(C)CN1C(=O)C(c2ccc(F)c(F)c2)=C(O)C1c1ccccc1` (stereo not drawn), the inhibition in assay [1] was 0%; in assay [2] it was -7%. In assay [3], the growth inhibition is 94% (active). Further, the outcome in assay [4], in assay [5], in assay [6] and in assay [7] was inactive.
For the molecule `Cc1[nH]c(C)c(-c2ccc(Cl)cc2)c(=O)c1I`, the growth inhibition in assay [8] was 96% (active); in assay [3] it was 93% (active). Also, the inhibition in assay [2] is -5%. Further, the result in assay [4], in assay [5], in assay [6] and in assay [7] was inactive.
In the case of `Cc1nc2ccc(S(=O)(=O)Nc3ccc(C(=O)N[C@@H](CCC(=O)O)C(=O)O)cc3)cc2c(=O)[nH]1`, the results for the growth inhibition in assay [8] and in assay [3] were 2% and 94% (active), respectively. In addition, the inhibition in assay [2] was 7%. The outcome in assay [4], in assay [5], in assay [6] and in assay [7] was inactive.
Consider `Cc1c(C(C)(C)C)ccc2nc(N)nc(N)c12`, for which the growth inhibition is -2% in assay [8] and 89% (active) in assay [3]. The inhibition in assay [2] is -1%. The result in assay [4], in assay [5], in assay [6] and in assay [7] was inactive.
As for `CN(C)Cc1ccc(CNC2CCN(Cc3ccccc3Cl)CC2)cc1`, the inhibition in assay [1] was 23%; in assay [2], -3%. Moreover, the growth inhibition in assay [3] was 82% (active). In addition, the result in assay [4], in assay [5], in assay [6] and in assay [7] was inactive.
Consider `CNC(=O)c1ccc(/C=C/C(=O)N2CCc3ccc(-c4ccccc4)cc3C2c2cccc(C(F)(F)F)c2)cc1` (stereo not drawn), for which the inhibition was 9% in assay [1] and 5% in assay [2]. Besides, the growth inhibition in assay [3] was 91% (active). In addition, the outcome in assay [4], in assay [5], in assay [6] and in assay [7] was inactive.
In the case of `CN(C)c1ccc(NC(=O)Nc2ccnc3ccccc23)cc1Br`, the inhibition in assay [1] is 21%; in assay [2], 3%. Besides, in assay [3], the growth inhibition is 98% (active). Also, the outcome in assay [4], in assay [5], in assay [6] and in assay [7] was inactive.
Turning to `Cc1cc(OCCCN2CCC(NC(=O)c3ccc(Br)cc3)C2)c2ccccc2n1` (stereo not drawn), the results for the inhibition in assay [1] and in assay [2] were 13% and -3%, respectively. The growth inhibition in assay [3] was 85% (active). For the same molecule, the result in assay [4], in assay [5], in assay [6] and in assay [7] was inactive.
`CC(C)Cc1csc(NC(=O)C=Cc2ccco2)c1C(=O)O`: the values for the inhibition in assay [1] and in assay [2] were 4% and -2%, respectively. Further, in assay [3], the growth inhibition was 82% (active). Besides, the outcome in assay [4], in assay [5], in assay [6] and in assay [7] was inactive.
As for `COc1ccc(Cl)cc1N1CCN(CCCNC(=O)c2ccc(-c3nc4c(C)cccc4[nH]3)s2)CC1`, the inhibition in assay [1] was -2%; in assay [2], 5%. In addition, the growth inhibition in assay [3] was 98% (active). Moreover, the outcome in assay [4], in assay [5], in assay [6] and in assay [7] was inactive.
`CC(=O)Nc1ccc(CN2CCc3ccc(NS(=O)(=O)c4ccc(-c5cccc(C(F)(F)F)c5)cc4)cc3CC2)s1`: the inhibition in assay [1] was 23%; in assay [2], 0%. Moreover, the growth inhibition in assay [3] was 82% (active). Besides, the outcome in assay [4], in assay [5], in assay [6] and in assay [7] was inactive.
Regarding `N#Cc1cc(N(CCCOc2cccc(OC(F)(F)F)c2)Cc2ccccc2C(F)(F)F)ccc1C(F)(F)F`, the inhibition is 2% in assay [1] and 0% in assay [2]. Moreover, the growth inhibition in assay [3] was 94% (active). Also, the result in assay [4], in assay [5], in assay [6] and in assay [7] was inactive.
As for `COc1cc(OC)cc(C(=O)Nc2nc(-c3ccc(NC(=O)c4ccccc4)cc3)cs2)c1`, the figures for the inhibition in assay [1] and in assay [2] were 16% and -1%, respectively. Further, the growth inhibition in assay [3] was 88% (active). For the same molecule, the outcome in assay [4], in assay [5], in assay [6] and in assay [7] was inactive.
Take `S=C(Nc1ccc(Cl)cc1)Nc1ccc(Nc2ccccc2)cc1`: the inhibition in assay [1] is 14%; in assay [2], -4%. Further, the growth inhibition in assay [3] is 84% (active). For the same molecule, the outcome in assay [4], in assay [5], in assay [6] and in assay [7] was inactive.
For the molecule `COc1ccc(NS(=O)(=O)c2ccc(Oc3nc(C)nc4sc5c(c34)CCCC5)cc2)cc1`, the inhibition in assay [1] was 5%; in assay [2] it was -2%. Further, the growth inhibition in assay [3] was 96% (active). In addition, the outcome in assay [4], in assay [5], in assay [6] and in assay [7] was inactive.
Regarding `Brc1ccsc1-c1nc(NC2CCN(Cc3ccccc3)CC2)no1`, the inhibition in assay [1] is 0%; in assay [2], -2%. The growth inhibition in assay [3] was 80% (active). Also, the result in assay [4], in assay [5], in assay [6] and in assay [7] was inactive.
For the molecule `O=C(NCCCCN1CCC(c2ccc3c(c2OCCOCCO)CCCC3)CC1)c1ccc(-c2ccc(C(F)(F)F)cc2)cc1`, the results for the inhibition in assay [1] and in assay [2] were 44% and -5%, respectively. Also, the growth inhibition in assay [3] is 97% (active). Besides, the result in assay [4], in assay [5], in assay [6] and in assay [7] was inactive.
With `c1ccc2c3c([nH]c2c1)C(c1ccc2c(c1)CCO2)N(c1ncnc(N2CCN(CCCN4CCOCC4)CC2)n1)CC3` (stereo not drawn), the inhibition was 37% in assay [1] and -2% in assay [2]. Also, the growth inhibition in assay [3] was 80% (active). The outcome in assay [4], in assay [5], in assay [6] and in assay [7] was inactive.
On to `O=C(Nc1nccs1)c1sc2ccccc2c1O`, for which the inhibition in assay [1] was -2%; in assay [2] it was -1%. For the same molecule, in assay [3], the growth inhibition is 96% (active). Besides, the outcome in assay [4], in assay [5], in assay [6] and in assay [7] was inactive.
For the molecule `Cc1nc(Cl)c2c(-c3ccccc3)csc2n1`, the inhibition in assay [1] is -11%; in assay [2], 1%. Further, the growth inhibition in assay [3] was 84% (active). Also, the outcome in assay [4], in assay [5], in assay [6] and in assay [7] was inactive.
With `O=C(O)CCSc1ncnc2nc[nH]c12`, the results for the inhibition in assay [1] and in assay [2] were 7% and 6%, respectively. For the same molecule, the growth inhibition in assay [3] is 103% (active). Moreover, the result in assay [4], in assay [5], in assay [6] and in assay [7] was inactive.
As to `COc1cccc(-c2nc(Nc3ccncc3)c3ncn(C)c3n2)c1`, the values for the inhibition in assay [1] and in assay [2] were 14% and -1%, respectively. Further, the growth inhibition in assay [3] is 94% (active). Also, the outcome in assay [4], in assay [5], in assay [6] and in assay [7] was inactive.
Turning to `Cc1ccc(Nc2c3ccccc3nc3ccc(C)cc23)cc1`, the inhibition in assay [1] is 26%; in assay [2], -2%. The growth inhibition in assay [3] was 88% (active). Further, the outcome in assay [4], in assay [5], in assay [6] and in assay [7] was inactive.
`Cc1csc2nc(C(C)c3ccc(NC(=O)c4cccs4)cc3)oc(=O)c12` (stereo not drawn): the inhibition in assay [1] was -5%; in assay [2], -3%. The growth inhibition in assay [3] was 90% (active). The result in assay [4], in assay [5], in assay [6] and in assay [7] was inactive.
